High-throughput results: PubChem, National Center for Advancing Translational Sciences (NCATS)
In the library only some 11% were active in any assay of this set; here they are far more common.
PNC inhibitor: High Content Assay for Compounds that inhibit the Assembly of the Perinucleolar Compartment; PC3M PTB-GFP, PNC prevalence imaging, 16 h; stronger effect = lower value; activity change (PNC), negative = inhibition, % at 10 µM; 3.1% of 140,000 active;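 active = readout at or below -70, meaning at least 70% loss of cells showing the perinucleolar compartment, a nuclear body marking cancer cells; inconclusive = readout between -30 and a set limit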;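 also: plate controls were DMSO wells for no effect and camptothecin positive control wells for full effect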
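PC3M cells stably expressing PTB-GFP, 750–1000 cells/well, treated 16 h at 37 °C with compound (23 nl of library stock), in duplicate. After paraformaldehyde fixation and Hoechst stain, imaged at 20x; PNC prevalence scored by image analysis.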
HPGD block: qHTS Assay for Inhibitors of HPGD (15-Hydroxyprostaglandin Dehydrogenase); 4.3% of 150,000 active; purified HPGD, NADH fluorescence kinetic, PGE2 substrate; AID 894, 2007; Potency, µM, inactives show at the top dose activity change, negative = inhibition, actives largely listed as inhibitors; also: potency is read from the fitted curve at half-maximal effect
Target sequence (P15428 whole entry, looked up): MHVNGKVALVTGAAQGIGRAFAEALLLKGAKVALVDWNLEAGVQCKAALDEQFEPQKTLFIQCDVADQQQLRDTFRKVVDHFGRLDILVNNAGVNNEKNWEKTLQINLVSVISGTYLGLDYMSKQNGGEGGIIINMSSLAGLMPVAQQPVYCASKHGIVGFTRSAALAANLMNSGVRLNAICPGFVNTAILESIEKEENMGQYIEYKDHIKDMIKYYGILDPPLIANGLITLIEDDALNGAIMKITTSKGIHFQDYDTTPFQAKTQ
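20 nM HPGD preincubated 15 min at room temperature with compound in 50 mM Tris-HCl pH 8, 0.01% Tween 20. Started with 1 mM NAD+ and 30 uM prostaglandin E2; NADH fluorescence (360/450 nm) read 5 times over 30-s intervals, last minus first.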
JMJD2E inh: qHTS Assay for Inhibitors of Human Jumonji Domain Containing 2E (JMJD2E) | AID 2147, 2009 | JMJD2E catalytic domain, FDH-coupled NADH fluorescence (FDH is formaldehyde dehydrogenase) | Lysine-specific demethylase 4E (Homo sapiens), B2RXH2 | 1.6% of 230,000 active | Potency, µM (highest dose often 57.1 µM), for inactives: top-dose activity change, negative = inhibition, actives largely listed as inhibitors;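 also: potency is read from the fitted curve at half-maximal effect; 0% = wells with enzyme and -100% = buffer wells without enzyme; nearly all actives have a fitted effect of over 50% in size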
Target sequence (B2RXH2 1-337 limits assumed): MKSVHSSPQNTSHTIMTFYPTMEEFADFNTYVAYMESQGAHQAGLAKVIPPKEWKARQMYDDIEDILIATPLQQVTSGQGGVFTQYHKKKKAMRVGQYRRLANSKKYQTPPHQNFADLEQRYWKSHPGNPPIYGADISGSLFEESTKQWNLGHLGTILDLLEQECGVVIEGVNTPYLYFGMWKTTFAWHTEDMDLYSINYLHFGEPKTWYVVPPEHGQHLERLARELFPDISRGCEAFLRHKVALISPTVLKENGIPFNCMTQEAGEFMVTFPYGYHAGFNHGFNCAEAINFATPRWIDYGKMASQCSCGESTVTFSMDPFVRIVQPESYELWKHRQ
ALDH1A1 inh: qHTS Assay for Inhibitors of Aldehyde Dehydrogenase 1 (ALDH1A1); Aldehyde dehydrogenase 1A1 (Homo sapiens), P00352; Purified ALDH1A1, NADH fluorescence, propionaldehyde substrate; Potency, µM (titrated, usually from 75.3 µM), inactives show at the top dose activity, negative = inhibition, hits mostly inhibitors; 7.3% of 220,000 active; AID 1030, 2008;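 also: potency is read from the fitted curve at half-maximal effect; plate controls were no enzyme wells and a reference inhibitor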
Active calls of the source: *; u = inconclusive; x = no result shown; [ ] = another dose, or the depositor's remark. Unless noted, calls follow the shape of the dose curve; as a rule, active = well fitted inhibition curve with a large enough effect (not every such curve was filed as active); inconclusive = small, poorly fitted or top-dose-only effect, or another doubt; inactive = no such curve, though single readings can be large or run the other way. Unless noted, % is scaled to controls: 0 for no effect and ±100 for the full control effect.

SMILES	PNC inhibitor	HPGD block	JMJD2E inh	ALDH1A1 inh
CCCC1=C(C(=O)OCC)C(c2cccs2)C(C#N)=C(N)O1 (centres undefined)	-24	-19%	u	u
COc1ccc(-c2nc(=S)[nH][nH]2)cc1	8	13µM*	u	13µM*
COc1ccccc1-c1nnc(Nc2nc3c(OC)cccc3s2)o1	-87*	u	u	u
CC1CN(CC(O)COCc2ccc3c(c2)OCO3)CC(C)O1 (centres undefined)	x	x	-8%	-15%
CCCn1c(SCC(=O)Nc2ccc(S(=O)(=O)N(C)C)cc2)n[nH]c1=O	x	x	6%	22%
COc1cccc(-c2ccc3ncnc(N4CCNCC4)c3c2)c1	x	x	x	-4%
Cc1cc(Cl)ccc1Oc1ncnc2oc(-c3ccccc3)cc12	-94*	u	u	u
O=C(NCCO)Nc1ccc2nc(-c3ccco3)c(-c3ccco3)nc2c1	x	x	11%	u
O=C(C1COc2ccccc2O1)N1CCOCC1 (centres undefined)	u	-25%	3%	7%
O=C(O)c1ccc(N[C@H](c2ccccc2)c2ccc3cccnc3c2O)cc1	x	u	x	4µM*
COc1ccc(C(=O)/C=C/c2ccc(OC)c(Cn3nnc4ccccc43)c2)cc1	u	u	-18%	11µM*
Cc1ccc(C)c(OCCCC(=O)Nc2nccs2)c1	18	-15%	5%	7%
C=CCn1c(-c2cc(OC)cc(OC)c2)n[nH]c1=S	-28	-28%	-11%	22µM*
Cc1ccc(NC(=O)CN2C(=O)S/C(=C\c3cc(C)n(-c4cccc(C(=O)O)c4)c3C)C2=O)cc1	x	x	u	13µM*
Nc1nonc1C(=O)N/N=C/c1ccc(Br)o1	x	x	3%	0%
CCOC(=O)C1=C(N)Oc2cc(O)ccc2C1c1cccc([N+](=O)[O-])c1 (centres undefined)	x	x	4%	-2%
O=C(COc1ccc(/C=N/NC(=O)c2cc3ccccc3o2)cc1Cl)Nc1ccccc1	-119*	u	u	u
O=S(=O)(Cc1ccccc1)c1nnnn1-c1ccccc1	x	-20%	6%	0.45µM*
CC(=O)n1cc(N(C(=O)CCl)c2ccc([N+](=O)[O-])cc2)c2ccccc21	x	x	-2%	x
O=C(COC(=O)/C=C/c1ccccc1[N+](=O)[O-])NCC(F)(F)F	x	x	-1%	4%
Cc1nc2ccccn2c1C(=O)OCC#N	x	x	10%	16µM*
COc1cccc(C2=NO[C@@H]3C(=O)N(c4ccc5c(c4)OCCO5)C(=O)[C@H]23)c1OC	-16	-13%	-29%	-10%
CCC1(O)CC2CN(CCc3c([nH]c4ccccc34)[C@@](C(=O)OC)(c3cc4c(cc3OC)N(C=O)C3[C@]45CCN4CC=C[C@@](CC)([C@@H](OC(C)=O)[C@]3(O)C(=O)OC)[C@H]45)C2)C1 (some centres undefined)	x	-29%	-13%	u
Cc1cc(C(=O)CCl)c(C)n1-c1c(C)n(C)n(-c2ccccc2)c1=O	x	x	0%	13µM*
CC1(C)CC(=O)C2=C(C1)N=C1SCCC(=O)N1C2c1cccc([N+](=O)[O-])c1 (centres undefined)	x	x	-2%	10µM*
SMILES	PNC inhibitor	HPGD block	JMJD2E inh	ALDH1A1 inh
Cc1cc(OC(C)C)nc(-c2ccccc2O)n1	u	0%	5%	14%
CCN(CC)S(=O)(=O)c1ccc(N2CCCCC2)c(NC(=O)c2ccncc2)c1	x	x	9%	11µM*
Cc1nn(-c2ccccc2)c2c1C(c1ccccc1)C(C#N)=C(N)O2 (centres undefined)	5	32µM*	1%	3.5µM*
Cc1[nH]n(-c2cccc3ccccc23)c(=O)c1/C=N/c1sc2c(c1C#N)CCC2	31	u	u	5µM*
CC(=O)Nc1ccc(NS(=O)(=O)c2c(Cl)cccc2Cl)cc1	x	x	-9%	x
N#C/C(=C\c1ccc(O)c(O)c1)C(=O)Nc1ccccc1	x	u	16µM*	u
Cc1oc(-c2ccccc2Cl)nc1CSc1nc2c(c(=O)[nH]1)CCCC2	x	x	-1%	x
CN1C(=O)CC(N2CCN(CCN=CC3=C(O)CC(C)(C)CC3=O)CC2)C1=O (centres undefined)	u	-8%	0%	-11%
Nc1nc(SCC(=O)c2ccc(Oc3ccccc3)cc2)n[nH]1	u	-30%	-22%	14µM*
Cc1cc2c(c(=O)n1Cc1ccccn1)C(c1ccc3c(c1)OCO3)C(C#N)=C(N)O2 (centres undefined)	-11	-12%	-2%	13µM*
COC(=O)c1cc(=O)n(-c2ccc(C(F)(F)F)cc2)[nH]1	x	x	-3%	15%
COc1cccc(C(=O)CSc2nnc(-c3cc(OC)c(OC)c(OC)c3)o2)c1	1	-30%	-17%	u
O=C(Nc1c(C(=O)O)[nH]c2ccc(F)cc12)c1cccc(C(F)(F)F)c1	x	x	-1%	x
CN(C)S(=O)(=O)c1cccc(-c2cn3cc(Cl)ccc3n2)c1	-83*	u	u	u
C=CCn1c(=S)[nH]c2scc(-c3cccs3)c2c1=O	x	x	-8%	13µM*
CC1NC(C(=O)O)Cc2c1[nH]c1ccccc21 (centres undefined)	x	x	x	2%
CCn1c(SCC(=O)N2CCc3ccccc32)nnc1-c1ccncc1	u	-12%	-22%	-2%
CN(C)S(=O)(=O)c1ccc(C(=O)N2CCC(c3nc4ccccc4o3)CC2)cc1	33	-6%	-6%	28µM*
CCOC(=O)N1CCN(C(=O)CCCn2c(=S)[nH]c3ccc(Br)cc3c2=O)CC1	9	-12%	-10%	-5%
O=C(CSCc1ccco1)c1cccs1	17	16µM*	-12%	u
C=CCNC(=O)c1c(Cl)cccc1Cl	-4	u	6%	u
COc1cc2[nH]c(=S)n(CCN3CCOCC3)c(=O)c2cc1OC	-2	-21%	-7%	-15%
Cc1ccc2nc(NC(=O)CSc3nnc(C)c(=O)n3N)sc2c1	14	-4%	6%	u
Cc1ccc(C)c(N(CC(=O)NC2CCCC2)C(=O)c2cc3cc4cccc(C)c4nc3s2)c1	47	-28%	8%	7%
O=S(=O)(N/N=C\C=C\c1ccccc1)c1ccc(Br)cc1	39	u	0%	u
SMILES	PNC inhibitor	HPGD block	JMJD2E inh	ALDH1A1 inh
CC1CCCCC1NC(=O)COC(=O)c1ccc2c(c1Cl)C(=O)c1ccccc1C2=O (centres undefined)	8	16µM*	-15%	-16%
CCCCCCCCCCCCC/C=C\[C@@H](O)[C@H](CO)NC(C)=O	x	-9%	4%	-1%
O=C(Nc1cc(S(=O)(=O)Nc2ccc(Cl)cc2)ccc1N1CCCCC1)c1ccc(F)cc1Cl	u	u	u	32µM*
Cc1cc(C(=O)O)c(C)n1-c1ccccc1	1	-2%	8%	u
CN(c1ncc(C(F)(F)F)cc1Cl)n1cc(C(=O)O)c2ccccc2c1=O	-4	0%	-9%	3%
CC(=C\c1ccccc1)/C=C1/SC(=O)N(CCCC(=O)Nc2ccc(C(=O)O)cc2)C1=O	x	x	6%	-13%
COC(=O)N/N=C/c1ccc(-c2cccc(Cl)c2)o1	9	u	-13%	-9%
CC(=O)NCC(=O)OCC(=O)Nc1ccc(C(C)=O)cc1	19	u	-21%	22µM*
